The panel holds about 83,000 compounds, 20% with a hit somewhere; the sample as a whole holds those more often.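 Activity criterion: percent growth below 10, measured after cells in 96-well plates were exposed to a single compound concentration for 48 hours.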 Unmarked numbers belong to inactive results. The source made the active and inactive calls.
Key:
Experiment in all cases: NCI-60 one-dose screen, 48 h (100 = growth as untreated, 0 = no growth, -100 = all killed)
Settings in all cases: 10 µM unless noted
NCI-H23 lung = system: NCI-H23 lung
NCI-H226 lung = system: NCI-H226 lung
NCI-H322M lung = system: NCI-H322M lung
HOP-62 NSCLC = system: HOP-62 NSCLC
NCI-H460 lung = system: NCI-H460 lung
HOP-92 NSCLC = system: HOP-92 NSCLC
NCI-H522 lung = system: NCI-H522 lung
A549/ATCC NSCLC = system: A549/ATCC NSCLC
786-0 renal = system: 786-0 renal
COLO 205 colon = system: COLO 205 colon
DU-145 prostate = system: DU-145 prostate
K-562 leukemia = system: K-562 leukemia
MALME-3M melanoma = system: MALME-3M melanoma
MDA-MB-231 breast = system: MDA-MB-231 breast
RXF 393 renal = system: RXF 393 renal
SF-268 CNS = system: SF-268 CNS
SF-295 CNS = system: SF-295 CNS
SF-539 CNS = system: SF-539 CNS
UACC-257 melanoma = system: UACC-257 melanoma
M14 melanoma = system: M14 melanoma

Compound	growth (NCI-H23 lung)	growth (NCI-H226 lung)	growth (NCI-H322M lung)	growth (HOP-62 NSCLC)	growth (NCI-H460 lung)	growth (HOP-92 NSCLC)	growth (NCI-H522 lung)	growth (A549/ATCC NSCLC)	growth (786-0 renal)	growth (COLO 205 colon)	growth (DU-145 prostate)	growth (K-562 leukemia)	growth (MALME-3M melanoma)	growth (MDA-MB-231 breast)	growth (RXF 393 renal)	growth (SF-268 CNS)	growth (SF-295 CNS)	growth (SF-539 CNS)	growth (UACC-257 melanoma)	growth (M14 melanoma)
COC(=O)CCC/C=C\C[C@H]1C=CC(=O)/C1=C/C[C@@H](O)C/C=C\CC(F)(F)F	-15.2% (active)	-48% (active)	46.9%	-12.4% (active)	-47.2% (active)	-18.8% (active)	-56.6% (active)	-3.51% (active)	-39.5% (active)	-36.2% (active)	24.9%	6.69% (active)	10.2%	8.26% (active)	-5.41% (active)	17.6%	-1.18% (active)	17.8%	-15.6% (active)	-16.8% (active)
CN(C)CCN1C(=O)c2cccc3c(/C=C/CN4C(=O)c5cccc6cccc(c56)C4=O)ccc(c23)C1=O	93.8%	98.7%	84.3%	88.9%	93.7%	94.2%	101%	85.3%	-84.5% (active)	82.1%	113%	-46.8% (active)	-62.4% (active)	-57.4% (active)	57%	101%	106%	92.8%	92%	77.9%
Cn1ccc(=O)nc1	88.7%	104%	82.9%	102%	38.7%	104%	49%	83.2%	109%	102%	8.53% (active)	91.9%	111%	91.9%	92.6%	86.1%	82.9%	99.9%	88.3%	102%
Cn1c(=O)c2[nH]c(SCC(=O)Nc3ccc(C(=O)/C=C/c4ccccc4Cl)cc3)nc2n(C)c1=O	98.1%	93.1%	97.6%	90.4%	102%	65%	94.3%	86.7%	88.3%	117%	102%	84.4%	112%	106%	105%	89.7%	90.5%	101%	86.1%	99.5%
Cc1ccccc1Nc1cc(O)c2c(=O)cc(-c3ccccc3)oc2c1	45.5%	57.8%	70.5%	49.4%	8.06% (active)	86.7%	36%	35.2%	43.5%	61.8%	26.8%	10.2%	47.9%	50.7%	28%	61.5%	27.1%	23.1%	80.6%	24.6%
Fc1cccc(-c2ccc3c(c2)C2(CCNCC2)CN3)c1	92.1%	98%	101%	105%	106%	91.3%	90.4%	99.9%	98.5%	107%	105%	92.6%	109%	91.2%	121%	98.8%	95.4%	98.8%	126%	109%
Cc1ccc(C=C2C(=O)NC(=O)NC2=O)cc1	102%	105%	110%	92.1%	108%	110%	85.9%	87.8%	107%	98.3%	108%	86.1%	101%	118%	113%	100%	104%	111%	94%	101%
CNCc1cccc2c1OCCOCCOCCNS(=O)(=O)c1ccc(cc1)-c1cnc(N)c(n1)C(=O)N2	36.7%	24.5%	46.2%	26.4%	9.41% (active)	61.7%	9.67% (active)	46.3%	30.8%	-18.7% (active)	21.1%	9.35% (active)	29.9%	30.4%	-11.5% (active)	35.7%	70.3%	7.45% (active)	61.3%	26%
Cc1cc2c(cc1C)N(C(=O)CCl)CC(=O)N2	55.7%	33.1%	95%	73.4%	88.7%	93.4%	-81.7% (active)	88.1%	51.2%	-95.6% (active)	78.6%	2.9% (active)	9.7% (active)	51.3%	31.2%	60.9%	99.5%	93.2%	59.5%	55%
O=c1cc(-c2ccccc2)[nH]c2ncc(-c3ccc(F)cc3)n12	72.2%	86.6%	94.2%	67.7%	47.4%	54.9%	36%	66.2%	79.5%	77.4%	94.6%	18.5%	77.8%	62%	72.3%	80.6%	46%	73.8%	83.1%	50.4%
O=C(CSc1nc(-c2ccccc2)cc(=O)[nH]1)Nc1nc(-c2ccccc2)cs1	84.3%	76.2%	93.4%	109%	106%	72.5%	74.4%	95.3%	103%	115%	97.8%	87.7%	110%	116%	87.4%	93.8%	76.4%	113%	94.6%	117%
CN(Cc1ccccc1)c1nc(Cl)c(C2CC(c3ccccc3)=NN2c2ccccc2)s1 (stereo not given)	88.3%	89%	97.6%	84.5%	101%	86%	77.8%	85.7%	93.9%	105%	102%	79.9%	90.3%	101%	101%	86.6%	101%	98.9%	93%	96.6%
Cc1ccc(/C=C(\C#N)n2nnc3cc(F)c(F)cc32)cc1	27.1%	47.6%	4.87% (active)	23.1%	22%	-5.1% (active)	1.39% (active)	10.1%	-26.8% (active)	-27.9% (active)	-3.37% (active)	4.34% (active)	33%	12%	-0.406% (active)	23.4%	36.6%	-25.5% (active)	38%	-27.7% (active)
CC(C)=CCNc1ncnc2c1ncn2C1OC(CO)C(O)C1O (stereo not given)	-19.3% [1 mM] (active)	-70.3% [1 mM] (active)	-4.69% [1 mM] (active)	-17.3% [1 mM] (active)	2.5% [1 mM] (active)	-77.2% [1 mM] (active)	-54.2% [1 mM] (active)	-8.25% [1 mM] (active)	-31.4% [1 mM] (active)	-6.05% [1 mM] (active)	-89.4% [1 mM] (active)	7.4% [1 mM] (active)	32.4% [1 mM]	-54.7% [1 mM] (active)	-71.2% [1 mM] (active)	4.72% [1 mM] (active)	-24.2% [1 mM] (active)	-41.8% [1 mM] (active)	92.7% [1 mM]	26.9% [1 mM]
COc1ccc(C2=CC(c3cc(OC)c(OC)c(OC)c3)n3ncnc3N2)cc1 (stereo not given)	29.1%	51.1%	43%	9.09% (active)	0.735% (active)	27%	-13.3% (active)	14.3%	17.9%	-64.8% (active)	-24.7% (active)	9.56% (active)	75.8%	8.42% (active)	71.1%	31.4%	13.5%	-1.69% (active)	56.5%	-2.18% (active)

— PubChem BioAssay (NCI)
